According to the supplement of paper PMC10849652:
The full data set covers some 7,900 targets. This sample favours those with a hit. About 0.6% of all pairs of compound and target were hits. Unmarked numbers belong to inactive results.

Tests used:
Experiment in all cases: log2 fold change, soluble protein after heating vs DMSO (PISA); higher = thermal stabilisation; K562 cells, 10 uM, 30 min; active = over 0.2 and 3.5 SD of the protein, either way, in both replicates (recomputed)
bafetinib = compound: Cc1ccc(NC(=O)c2ccc(CN3CC[C@H](N(C)C)C3)c(C(F)(F)F)c2)cc1Nc1nccc(-c2cncnc2)n1 [bafetinib]
Method in brief: (§1)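 For each measurement, 10 μM compound was applied for 30 min to K562 cells at 2×10^6 cells/mL. Aliquots were heated for 3 min across 48°C-58°C, pooled, and extracted in PBS with 0.5% NP-40 at 4°C; the supernatant after 21,000xg for 90 min was soluble protein. This was quantified by TMTpro 16plex LC-MS/MS with channel sums equalised, and thermal stability was reported relative to control samples from duplicates, on a log2 fold-change scale.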

[1] = compound: Cc1cccc(CC(=O)N2CCc3c2ccc(-c2cn(C)c4ncnc(N)c24)c3F)n1
Method in brief: as §1

nilotinib = compound: Cc1cn(-c2cc(NC(=O)c3ccc(C)c(Nc4nccc(-c5cccnc5)n4)c3)cc(C(F)(F)F)c2)cn1 [nilotinib]
Method in brief: as §1

[2] = compound: Cc1nc(Nc2n[nH]c3c2CN(C(=O)N[C@H](CN(C)C)c2ccccc2)C3(C)C)c2sccc2n1
Method in brief: as §1

dasatinib = compound: Cc1nc(Nc2ncc(C(=O)Nc3c(C)cccc3Cl)s2)cc(N2CCN(CCO)CC2)n1 [dasatinib]
Method in brief: as §1

[3] = compound: Cc1ncc(-c2ccnc(Nc3ccc(S(C)(=O)=O)cc3)n2)n1C(C)C
Method in brief: as §1

[4] = compound: Cn1cc(-c2ccc3c(c2)CCN3C(=O)Cc2cccc(C(F)(F)F)c2)c2c(N)ncnc21
Method in brief: as §1

[5] = compound: Cn1cc(-c2ccc3nnc(C(F)(F)c4ccc5ncccc5c4)n3n2)cn1
Method in brief: as §1

tipifarnib = compound: Cn1cncc1[C@@](N)(c1ccc(Cl)cc1)c1ccc2c(c1)c(-c1cccc(Cl)c1)cc(=O)n2C [tipifarnib]
Method in brief: as §1

mubritinib = compound: FC(F)(F)c1ccc(/C=C/c2nc(COc3ccc(CCCCn4ccnn4)cc3)co2)cc1 [mubritinib]
Method in brief: as §1

[6] = compound: NC(=O)Nc1cc(-c2cccc(F)c2)sc1C(=O)N[C@H]1CCCNC1
Method in brief: as §1

[7] = compound: NC(=O)c1cnc(N[C@@H]2CCCC[C@@H]2N)nc1Nc1cccc(-n2nccn2)c1
Method in brief: as §1

[8] = compound: NC1(c2ccc(-c3nc4ccn5c(=O)[nH]nc5c4cc3-c3ccccc3)cc2)CCC1
Method in brief: as §1

[9] = compound: NCC(=O)Nc1ccc(-n2nc(C(F)(F)F)cc2-c2ccc3c(ccc4ccccc43)c2)cc1
Method in brief: as §1

entinostat = compound: Nc1ccccc1NC(=O)c1ccc(CNC(=O)OCc2cccnc2)cc1 [entinostat]
Method in brief: as §1

vorinostat = compound: O=C(CCCCCCC(=O)Nc1ccccc1)NO [vorinostat]
Method in brief: as §1

citarinostat = compound: O=C(CCCCCCNC(=O)c1cnc(N(c2ccccc2)c2ccccc2Cl)nc1)NO [citarinostat]
Method in brief: as §1

silmitasertib = compound: O=C(O)c1ccc2c(c1)nc(Nc1cccc(Cl)c1)c1ccncc12 [silmitasertib]
Method in brief: as §1

[10] = compound: O=C1NC(=O)C(c2cnc3ccccn23)=C1c1cn2c3c(cc(F)cc13)CN(C(=O)N1CCCCC1)CC2
Method in brief: as §1

[11] = compound: c1cc(OCCN2CCCCC2)cc(-c2n[nH]c3ccc(-c4nnc[nH]4)cc23)c1
Method in brief: as §1

Chain of UniProt O95379 (O95379 whole entry, looked up): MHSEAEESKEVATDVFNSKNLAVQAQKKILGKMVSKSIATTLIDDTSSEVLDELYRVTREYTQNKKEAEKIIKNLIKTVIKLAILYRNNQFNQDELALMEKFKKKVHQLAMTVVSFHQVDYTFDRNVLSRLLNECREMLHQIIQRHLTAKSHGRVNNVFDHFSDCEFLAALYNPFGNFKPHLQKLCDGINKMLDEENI
Chain of UniProt Q9UL33 (Q9UL33 whole entry, looked up): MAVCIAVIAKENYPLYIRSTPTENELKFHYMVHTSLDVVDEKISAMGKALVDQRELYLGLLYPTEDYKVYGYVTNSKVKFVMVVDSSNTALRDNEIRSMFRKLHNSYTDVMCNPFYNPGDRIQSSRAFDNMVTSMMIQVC
Chain of UniProt O00220 (O00220 whole entry, looked up): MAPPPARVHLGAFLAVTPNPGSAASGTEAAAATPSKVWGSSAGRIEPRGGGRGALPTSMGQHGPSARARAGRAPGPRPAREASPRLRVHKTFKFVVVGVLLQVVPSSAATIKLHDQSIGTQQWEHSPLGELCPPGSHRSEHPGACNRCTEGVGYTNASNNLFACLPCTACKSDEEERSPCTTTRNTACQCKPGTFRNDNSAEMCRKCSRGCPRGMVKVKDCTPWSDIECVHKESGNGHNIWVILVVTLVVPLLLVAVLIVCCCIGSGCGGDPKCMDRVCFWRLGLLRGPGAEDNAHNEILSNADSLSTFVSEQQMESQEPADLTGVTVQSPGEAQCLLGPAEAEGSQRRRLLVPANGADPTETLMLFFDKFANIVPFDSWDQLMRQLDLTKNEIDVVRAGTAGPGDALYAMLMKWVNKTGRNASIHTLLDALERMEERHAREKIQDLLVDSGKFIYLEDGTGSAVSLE
Chain of UniProt Q86WV6 (Q86WV6 whole entry, looked up): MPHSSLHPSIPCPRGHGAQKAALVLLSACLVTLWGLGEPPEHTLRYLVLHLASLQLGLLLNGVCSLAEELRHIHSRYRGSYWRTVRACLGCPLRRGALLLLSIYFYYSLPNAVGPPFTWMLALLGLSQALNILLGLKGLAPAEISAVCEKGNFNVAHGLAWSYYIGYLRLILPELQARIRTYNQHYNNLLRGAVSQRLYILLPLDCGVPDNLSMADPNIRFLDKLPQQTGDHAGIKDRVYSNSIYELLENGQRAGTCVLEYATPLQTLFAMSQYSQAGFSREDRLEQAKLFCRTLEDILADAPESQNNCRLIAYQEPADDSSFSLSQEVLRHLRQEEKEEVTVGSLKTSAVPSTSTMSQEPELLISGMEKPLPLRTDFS
Chain of UniProt Q9NQW7 (Q9NQW7 whole entry, looked up): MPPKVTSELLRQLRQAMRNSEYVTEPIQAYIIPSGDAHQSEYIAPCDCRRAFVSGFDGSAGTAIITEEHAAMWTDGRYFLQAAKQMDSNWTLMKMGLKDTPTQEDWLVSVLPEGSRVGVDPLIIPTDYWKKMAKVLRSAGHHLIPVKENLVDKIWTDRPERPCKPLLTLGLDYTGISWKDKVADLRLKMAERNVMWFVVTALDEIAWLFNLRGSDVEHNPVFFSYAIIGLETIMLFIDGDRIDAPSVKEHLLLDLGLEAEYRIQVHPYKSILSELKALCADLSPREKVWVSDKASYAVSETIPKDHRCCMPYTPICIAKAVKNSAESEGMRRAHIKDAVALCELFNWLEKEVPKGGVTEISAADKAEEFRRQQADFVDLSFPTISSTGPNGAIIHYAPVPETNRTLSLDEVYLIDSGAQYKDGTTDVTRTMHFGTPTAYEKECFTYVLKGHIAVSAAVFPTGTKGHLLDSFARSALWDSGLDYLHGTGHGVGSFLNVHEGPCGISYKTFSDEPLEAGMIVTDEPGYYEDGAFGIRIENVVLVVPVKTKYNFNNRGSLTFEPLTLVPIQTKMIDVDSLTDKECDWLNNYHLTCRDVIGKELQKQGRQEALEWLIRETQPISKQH
Chain of UniProt Q14157 (Q14157 whole entry, looked up): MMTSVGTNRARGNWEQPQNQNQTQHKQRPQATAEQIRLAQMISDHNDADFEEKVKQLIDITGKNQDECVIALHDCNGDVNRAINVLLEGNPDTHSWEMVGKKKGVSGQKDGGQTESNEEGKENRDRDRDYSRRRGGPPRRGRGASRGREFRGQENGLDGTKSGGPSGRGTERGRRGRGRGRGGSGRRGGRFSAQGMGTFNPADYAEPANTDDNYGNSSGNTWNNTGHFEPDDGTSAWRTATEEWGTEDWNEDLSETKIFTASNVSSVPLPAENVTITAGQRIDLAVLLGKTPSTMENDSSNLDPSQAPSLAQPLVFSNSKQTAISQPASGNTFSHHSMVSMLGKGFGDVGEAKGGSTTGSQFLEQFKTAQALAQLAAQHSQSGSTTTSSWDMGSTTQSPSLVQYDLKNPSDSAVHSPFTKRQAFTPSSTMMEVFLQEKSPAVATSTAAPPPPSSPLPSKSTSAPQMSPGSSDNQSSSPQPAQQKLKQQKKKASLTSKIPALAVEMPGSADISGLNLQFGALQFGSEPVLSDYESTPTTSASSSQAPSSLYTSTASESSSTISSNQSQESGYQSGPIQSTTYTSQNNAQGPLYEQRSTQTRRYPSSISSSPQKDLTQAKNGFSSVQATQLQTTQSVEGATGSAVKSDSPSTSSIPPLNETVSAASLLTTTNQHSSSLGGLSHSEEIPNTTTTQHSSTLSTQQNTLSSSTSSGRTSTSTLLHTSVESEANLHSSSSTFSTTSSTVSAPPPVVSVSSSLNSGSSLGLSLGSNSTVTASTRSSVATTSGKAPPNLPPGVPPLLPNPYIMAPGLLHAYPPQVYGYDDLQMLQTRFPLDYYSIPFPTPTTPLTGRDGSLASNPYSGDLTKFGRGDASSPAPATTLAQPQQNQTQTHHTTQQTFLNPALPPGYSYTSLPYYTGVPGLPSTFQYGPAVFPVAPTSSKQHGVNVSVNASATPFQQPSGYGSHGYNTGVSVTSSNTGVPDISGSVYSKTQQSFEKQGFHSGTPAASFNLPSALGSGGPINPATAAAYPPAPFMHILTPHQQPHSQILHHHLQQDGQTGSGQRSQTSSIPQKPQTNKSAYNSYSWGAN
Chain of UniProt Q7Z7E8 (Q7Z7E8 whole entry, looked up): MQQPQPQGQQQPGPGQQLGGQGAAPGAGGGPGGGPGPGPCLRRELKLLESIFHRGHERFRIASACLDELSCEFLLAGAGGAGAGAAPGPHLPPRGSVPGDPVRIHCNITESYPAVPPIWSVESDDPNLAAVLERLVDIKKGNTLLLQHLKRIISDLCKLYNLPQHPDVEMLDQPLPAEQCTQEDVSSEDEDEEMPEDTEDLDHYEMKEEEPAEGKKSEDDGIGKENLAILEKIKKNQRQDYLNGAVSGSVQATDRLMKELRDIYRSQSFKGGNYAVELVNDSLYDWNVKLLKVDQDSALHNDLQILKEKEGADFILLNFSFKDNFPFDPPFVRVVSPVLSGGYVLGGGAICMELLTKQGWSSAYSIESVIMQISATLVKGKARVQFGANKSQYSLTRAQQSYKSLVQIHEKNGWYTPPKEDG
Chain of UniProt O00258 (O00258 whole entry, looked up): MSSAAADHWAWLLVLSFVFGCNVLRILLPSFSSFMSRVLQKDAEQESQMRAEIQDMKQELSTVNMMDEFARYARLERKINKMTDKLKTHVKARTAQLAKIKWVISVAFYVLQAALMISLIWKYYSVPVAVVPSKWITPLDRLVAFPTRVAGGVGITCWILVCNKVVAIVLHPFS
Chain of UniProt Q9Y6I4 (Q9Y6I4 whole entry, looked up): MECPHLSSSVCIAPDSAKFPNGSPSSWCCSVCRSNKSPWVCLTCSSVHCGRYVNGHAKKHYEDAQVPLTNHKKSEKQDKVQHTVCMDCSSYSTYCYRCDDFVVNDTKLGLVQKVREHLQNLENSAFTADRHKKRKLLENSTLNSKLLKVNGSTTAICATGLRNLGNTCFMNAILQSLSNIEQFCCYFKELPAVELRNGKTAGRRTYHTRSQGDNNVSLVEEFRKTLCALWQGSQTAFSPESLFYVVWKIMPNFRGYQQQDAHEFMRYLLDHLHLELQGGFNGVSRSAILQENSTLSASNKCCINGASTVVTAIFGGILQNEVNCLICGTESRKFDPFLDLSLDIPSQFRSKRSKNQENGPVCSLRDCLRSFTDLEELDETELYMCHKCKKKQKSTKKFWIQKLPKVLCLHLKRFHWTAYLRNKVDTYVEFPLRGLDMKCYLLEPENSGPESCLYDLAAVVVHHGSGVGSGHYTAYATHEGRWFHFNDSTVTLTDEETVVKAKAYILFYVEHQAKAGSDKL
Chain of UniProt A6NHL2 (A6NHL2 whole entry, looked up): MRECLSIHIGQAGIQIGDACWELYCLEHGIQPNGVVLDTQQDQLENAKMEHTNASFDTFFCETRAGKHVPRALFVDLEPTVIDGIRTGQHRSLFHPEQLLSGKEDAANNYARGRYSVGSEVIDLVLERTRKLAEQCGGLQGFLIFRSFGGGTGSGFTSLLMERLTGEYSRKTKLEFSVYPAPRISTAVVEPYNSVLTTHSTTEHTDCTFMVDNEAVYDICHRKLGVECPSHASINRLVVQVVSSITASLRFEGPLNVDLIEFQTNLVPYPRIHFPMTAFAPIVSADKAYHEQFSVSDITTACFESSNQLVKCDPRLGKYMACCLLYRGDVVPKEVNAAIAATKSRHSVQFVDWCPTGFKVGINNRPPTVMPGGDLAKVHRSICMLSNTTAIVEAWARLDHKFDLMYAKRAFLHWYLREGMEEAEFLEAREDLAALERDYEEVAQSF
Chain of UniProt Q9Y5K5 (Q9Y5K5 whole entry, looked up): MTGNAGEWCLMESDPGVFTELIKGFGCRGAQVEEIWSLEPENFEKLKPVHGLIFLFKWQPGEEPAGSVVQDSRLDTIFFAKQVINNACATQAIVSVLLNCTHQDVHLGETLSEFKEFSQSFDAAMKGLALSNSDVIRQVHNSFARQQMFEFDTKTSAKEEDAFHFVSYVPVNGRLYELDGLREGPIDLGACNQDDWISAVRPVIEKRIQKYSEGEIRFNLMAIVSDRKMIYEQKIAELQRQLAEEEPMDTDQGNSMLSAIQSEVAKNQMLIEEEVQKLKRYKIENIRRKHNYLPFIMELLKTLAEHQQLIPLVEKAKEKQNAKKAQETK

Target | log2 fold change (bafetinib) | log2 fold change [1] | log2 fold change (nilotinib) | log2 fold change [2] | log2 fold change (dasatinib) | log2 fold change [3] | log2 fold change [4] | log2 fold change [5] | log2 fold change (tipifarnib) | log2 fold change (mubritinib) | log2 fold change [6] | log2 fold change [7] | log2 fold change [8] | log2 fold change [9] | log2 fold change (entinostat) | log2 fold change (vorinostat) | log2 fold change (citarinostat) | log2 fold change (silmitasertib) | log2 fold change [10] | log2 fold change [11]
WRB (UniProt O00258) | -0.072 | -0.011 | 0.015 | 0.005 | 0.031 | -0.036 | -0.011 | 0.089 | 0.024 | 0.052 | 0.003 | 0.019 | -0.018 | 0.006 | -0.011 | -0.035 | 0.034 | 0.028 | 0.062 | -0.042
TOP2A isoform 4 (UniProt P11388) | 0.308 | 0.092 | -0.119 | 0.033 | 0.102 | -0.11 | -0.29 | -0.324 | 0.104 | -0.292 | 0.159 | 0.058 | 0.307 | 0.19 | -0.042 | 0.034 | -0.112 | 0.255 | 0.296 | -0.205
TMEM173 (UniProt Q86WV6) | 0.007 | 0.019 | -0.129 | -0.013 | -0.156 | 0.003 | 0.001 | -0.046 | 0.021 | 0.066 | 0.002 | -0.041 | -0.078 | -0.06 | 0.032 | -0.09 | -0.028 | -0.041 | 0.035 | 0.006
USP3 (UniProt Q9Y6I4) | 0.011 | -0.009 | -0.125 | -0.198 | -0.185 | -0.026 | 0.027 | -0.023 | -0.226 | 0.045 | 0.039 | 0.016 | -0.218 | -0.115 | -0.037 | 0.092 | 0.102 | 0.019 | -0.066 | -0.014
WDR18 (UniProt Q9BV38) | -0.031 | 0.05 | -0.059 | -0.024 | 0 | -0.048 | 0.029 | -0.016 | -0.018 | 0.022 | 0.013 | -0.021 | -0.043 | 0.054 | 0.019 | 0.025 | 0.018 | 0.013 | -0.03 | 0.017
TMEM189-UBE2V1 (UniProt I3L0A0) | -0.038 | -0.035 | -0.012 | 0.229 (active) | -0.009 | 0.055 | 0.015 | 0.069 | 0.056 | 0.026 | 0.06 | -0.018 | -0.063 | -0.018 | -0.097 | 0.005 | 0.046 | -0.058 | 0.009 | -0.016
TOM1 isoform 2 (UniProt O60784) | -0.122 | 0.026 | -0.055 | -0.104 | -0.034 | 0.116 | -0.015 | -0.012 | 0.022 | -0.033 | -0.002 | -0.104 | -0.066 | -0.082 | -0.045 | -0.119 | 0.056 | -0.019 | -0.026 | -0.081
TNFAIP8 isoform 4 (UniProt O95379) | -0.079 | 0.014 | -0.045 | -0.095 | -0.109 | 0.007 | 0.047 | 0.005 | -0.023 | 0.031 | -0.032 | -0.091 | -0.061 | 0.029 | 0.018 | 0.207 (active) | 0.012 | 0.147 | -0.073 | 0.087
TNFRSF10A (UniProt O00220) | -0.044 | -0.051 | 0.061 | -0.055 | -0.015 | 0.058 | -0.082 | -0.005 | -0.054 | -0.05 | -0.097 | -0.019 | 0.06 | 0.029 | -0.202 | -0.178 | -0.011 | 0.028 | -0.069 | -0.07
UCHL5 (UniProt Q9Y5K5) | 0.014 | 0.045 | -0.06 | -0.071 | -0.152 | 0.007 | 0.012 | 0 | -0.093 | -0.001 | -0.003 | -0.029 | -0.124 | -0.045 | 0.048 | 0.063 | 0.08 | 0.04 | -0.084 | -0.026
TRAPPC2L (UniProt Q9UL33) | -0.042 | -0.02 | -0.062 | -0.068 | -0.118 | 0.064 | -0.041 | -0.111 | -0.111 | 0.013 | 0.005 | -0.025 | -0.126 | 0.054 | 0.008 | 0.068 | 0.031 | 0.037 | -0.047 | -0.099
TUBAL3 (UniProt A6NHL2) | 0.167 | 0.049 | -0.144 | 0.027 | 0.051 | -0.029 | 0.005 | -0.095 | -0.097 | -0.01 | 0 | -0.082 | -0.006 | 0.031 | 0.061 | 0.037 | -0.06 | 0.087 | 0.059 | -0.291
WNK1 isoform 7 (UniProt Q9H4A3) | -0.038 | 0.046 | -0.029 | -0.071 | 0.102 | 0.022 | 0.178 | -0.022 | -0.022 | 0.036 | 0.002 | 0.001 | -0.037 | -0.042 | 0.008 | -0.05 | 0.009 | -0.062 | -0.01 | -0.063
XPNPEP1 isoform 3 (UniProt Q9NQW7) | -0.047 | -0.013 | -0.036 | 0.014 | -0.086 | -0.028 | 0.084 | 0.039 | -0.033 | 0.042 | -0.04 | -0.052 | -0.126 | -0.07 | 0.015 | 0.399 (active) | 0.062 | -0.037 | -0.02 | 0.025
UBE2Q1 (UniProt Q7Z7E8) | -0.029 | 0.015 | -0.134 | -0.103 | -0.101 | -0.046 | -0.012 | 0.027 | -0.103 | 0.006 | -0.01 | -0.059 | -0.084 | -0.012 | 0.03 | 0.084 | 0.029 | 0.074 | -0.035 | -0.035
UBAP2L isoform 1 (UniProt Q14157) | -0.006 | -0.043 | 0.013 | -0.134 | 0.058 | -0.056 | 0.064 | 0.034 | 0.076 | 0.07 | 0.071 | 0.076 | -0.064 | 0.039 | -0.043 | 0.041 | -0.022 | -0.031 | -0.012 | 0.03
